Sm TGR block = inhibitors of Schistosoma mansoni thioredoxin glutathione reductase; purified TGR, DTNB reduction, TNB absorbance 405 nm; Q962Y6; Potency, µM (highest dose often 114 µM), usual class: inhibitors; actives 3% (n = 360,000); further: nearly all actives have a fitted effect of over 60% in size
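TGR 20 nM + NADPH 100 uM (dispensed conc.), cpd preinc 15 min RT; start with NADPH (500 uM addition) then DTNB (15 mM addition). Kinetic TNB absorbance, 405 nm filter. Four-parameter Hill fit across titration.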
Giardia FBPA inh = Giardia lamblia aldolase inhibition; purified Giardia FBPA; Potency, µM (highest dose often 59.6 µM), hits mostly inhibitors; A8B2U2; actives 0.71% (n = 290,000); further: nearly all actives have a fitted effect of over 55% in size
Target sequence (A8B2U2 whole entry, looked up): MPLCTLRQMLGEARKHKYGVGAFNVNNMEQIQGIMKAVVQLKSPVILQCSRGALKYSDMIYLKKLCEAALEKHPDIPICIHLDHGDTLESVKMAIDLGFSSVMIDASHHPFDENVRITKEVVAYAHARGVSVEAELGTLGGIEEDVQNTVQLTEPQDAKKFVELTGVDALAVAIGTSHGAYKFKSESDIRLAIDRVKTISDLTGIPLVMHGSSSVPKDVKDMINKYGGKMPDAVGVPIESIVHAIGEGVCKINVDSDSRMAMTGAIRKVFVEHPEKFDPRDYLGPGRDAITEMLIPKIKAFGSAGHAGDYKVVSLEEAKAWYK
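40 nM FBPA preincubated 10 min at RT with compound (up to 57.5 uM final), then substrate plus GAPDH/TPI/NAD/arsenate coupling and diaphorase/resazurin added. Fluorescence read after 20 min at RT, 525/598 nm.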
TbPYK inhibitor = blocks Trypanosoma brucei pyruvate kinase; TbPYK enzyme, Kinase-Glo Plus ATP luminescence, 45 min; Potency, µM (top dose mostly 76.8 µM), hits mostly inhibitors; actives 0.12% (n = 410,000); further: nearly all actives have a fitted effect of over 50% in size
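Activity of T. brucei pyruvate kinase was followed by Kinase-Glo Plus luminescence after the enzyme reacted 45 min at room temperature with 130 uM ADP (final) and substrate. Test compounds were added before ADP at multiple concentrations.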
HCMV inh = inhibitors of human cytomegalovirus; activity change, negative = inhibition, % at 57.5 µM; HFF cells, HCMV-luciferase reporter, 72 h; active compounds read low; actives 4.5% (n = 410,000); in the data active means activity change below about -60%; inconclusive means no clear call, values can overlap the other calls; inactive means above about -39%
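Luciferase read-out from HCMV-luciferase-infected HFFs (MOI 1 PFU/cell) 72 h post infection at 37C; compounds added after 16 h cell attachment; activity normalized between buffer-only basal and Salinomycin (10uM) inhibitor controls.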
FMDV antiviral = antivirals against foot and mouth disease virus | FMDV antiviral cell-based qHTS | Potency, µM (doses to about 57.9 µM), hits mostly inhibitors | actives 1.2% (n = 410,000) | AID 1159524; calls by dose curve; tested in HEK293T cells; further: read-out not given here; nearly all actives have a fitted effect of over 45% in size
RE007 growth inh = less growth of the S. pombe RE007 Vpr strain; S. pombe RE007 Vpr strain, BacTiter-Glo ATP luminescence, 24 h; Potency, µM (series often up to 92.2 µM), usual class: inhibitors; actives 0.21% (n = 360,000); AID 651644; active means well fitted falling curve with a large enough effect; inconclusive means small, poorly fitted or top-dose-only effect; inactive means no such curve, though single readings can be large or run the other way; further: nearly all actives have a fitted effect of over 50% in size
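Fission yeast strain RE007, carrying one chromosomally integrated HIV-1 vpr copy, was seeded at OD 0.01 in PMG+AL medium with 23 nL pinned compound. After 24 h at 30 °C and 99% humidity, viability was read by BacTiter-Glo luminescence.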
Numbers stand for hits; – = inactive; ? = inconclusive; · = not tested or not shown; [ ] = another dose, or the depositor's remark. Hits are enriched below; roughly 7.7% of the tested compounds scored in any of these assays. Unless noted, the call rests on the fitted dose curve; in most records, active means well fitted curve in the direction sought with a large enough effect; inconclusive means small, poorly fitted or top-dose-only effect, or another doubt; inactive means no such curve, though single readings can be large; an effect the other way counts as inactive or inconclusive.

SMILES	Sm TGR block	Giardia FBPA inh	TbPYK inhibitor	HCMV inh	FMDV antiviral	RE007 growth inh
COCCNC(=O)[C@@]1(Sc2ccc(OC)cc2)CC(=O)N[C@@H]1c1ccc(OC)cc1	·	·	·	–	·	·
CC1(C)CC(=O)C(C=NCCN2CCN(C(=O)c3ccc(Br)cc3)CC2)=C(O)C1	28.2µM	–	–	–	–	–
O=C1NC(=O)C(Cc2ccccc2)(C2CCN(Cc3cccn3-c3cccnc3)CC2)N1 (configuration not stated)	·	·	·	·	–	·
CC(C)c1ccc2[nH]c(O)c(N=NC(=O)c3cccc(S(=O)(=O)Nc4ccccc4Cl)c3)c2c1	–	–	–	–	–	–
CSc1nc(N(CCO)CCO)c2sc3nc(-c4ccco4)c4c(c3c2n1)CCC4	2.51µM	?	–	–	–	–
CC(=O)OC1CCC2(C)C(=CCC3C2CCC2(C)C(C(C)=O)CCC32)C1 (configuration not stated)	·	·	–	·	·	·
COc1cccc(/C=N/Nc2nc(Nc3ccccc3)nc(-n3nc(C)cc3C)n2)c1O	–	–	–	–	–	–
CCOC(=O)c1sc(NC(=O)c2cccc(S(=O)(=O)N3CCc4ccccc43)c2)c(C#N)c1C	–	–	?	-99	?	–
CCCN(CCC)CC(O)CN1C(=O)N(CN2C(=O)N(CC(O)CN(CCC)CCC)C(=O)C2(C)C)C(C)(C)C1=O (configuration not stated)	–	–	–	–	–	–
CC(NC(=O)Cn1ncc(Cl)c(Cl)c1=O)C12CC3CC(CC(C3)C1)C2 (configuration not stated)	40µM	–	–	·	?	–
COc1ccc(CCCc2nnc(SCC(=O)Nc3ccc(F)cc3)o2)cc1C	–	·	–	–	–	·
CCOc1ccc(NC(=O)CSc2nc3ccsc3c(=O)n2CCC(C)C)cc1	–	·	–	–	–	·
COc1ccc2c(c1)CC(C(=O)NCCN1CCN(c3cccc(Cl)c3)CC1)CO2 (configuration not stated)	–	·	–	–	–	·
Cc1ccc(-n2nnnc2-c2cnn(-c3ccc(F)cc3)c2C(F)(F)F)cc1	–	–	–	-69.8	?	–
COc1c(C)cc(C(=O)C2CCCN(Cc3ccccn3)C2)cc1C (configuration not stated)	–	–	–	-65.2	–	–
O=C(NCc1ccc2[nH]c3c(c2c1)CCCC3)c1ccc(S(=O)(=O)N2CCCCC2)cc1	–	–	–	-78	?	–
CCOc1ccc(Cl)cc1CSc1n[nH]c(C)n1	·	–	–	-72	–	–
OCCNc1c2c(nc3ccccc13)CCCC2	–	–	–	–	–	–
COc1ccc(-c2noc(CSc3nnc(C)n3-c3cccc(C)c3)n2)cc1	–	·	–	–	?	·
Cc1ccc(C(=O)N/C(=C\c2cn(C)c3ccccc23)C(=O)NCCCN2CCOCC2)cc1	–	·	–	–	–	–
Cn1nnc(NC(=S)NC(=O)c2cc3ccccc3o2)n1	25µM	?	–	–	–	–
CCOC(=O)C1=C(N)Oc2cc(O)ccc2C1c1ccccc1 (configuration not stated)	–	–	–	–	?	–
CC(C)(C)OC(=O)N1CCC(c2c(C(=O)NCCN3CCC(Cc4ccccc4)CC3)cnn2-c2ccc(F)cc2)CC1	–	·	–	-106.3	–	·
O=C(COC(=O)C1(c2ccc(F)cc2)CCCC1)NCc1ccco1	32µM	–	–	–	–	–
Cc1cccc(NS(=O)(=O)c2c(C)nc3scc(C)n3c2=O)c1	–	·	–	-70.0	–	–
SMILES	Sm TGR block	Giardia FBPA inh	TbPYK inhibitor	HCMV inh	FMDV antiviral	RE007 growth inh
CCOc1cccc(C(=O)Nc2cccc(C(C)=O)c2)c1	–	–	–	–	–	–
O=c1c2cn[nH]c2[nH]c(=S)n1-c1ccccc1	–	?	?	–	–	–
CC(C)C[C@@H](CN1CCC[C@@H]1CN1C(=S)NC[C@@H]1Cc1ccc(O)cc1)N1C[C@H](Cc2ccc(O)cc2)N(CC2CCCCCC2)C1=S	·	·	–	-100	?	–
Cc1c(N)c(C(C)(C)C)cc(C(C)(C)C)c1[N+](=O)[O-]	–	–	–	–	?	32µM
CCOc1ccc(N2C(=O)CC(N3CCN(C(=O)CN4CCCC4)CC3)C2=O)cc1 (configuration not stated)	35µM	–	–	–	·	–
COc1ccc(NC(=O)/C(C#N)=C/c2ccc(Sc3nncn3C)c([N+](=O)[O-])c2)cc1	–	–	–	–	32µM	–
O=C1NC(=O)C2(CCCc3ccc(N(CCCl)CCCl)cc32)N1 (configuration not stated)	·	·	–	-81	–	–
CCC(=O)N1CCc2cc(Br)cc(S(=O)(=O)N3CCN(c4ccc(C)cc4)C(C)C3)c21 (configuration not stated)	–	·	–	–	–	·
O=C(NCC(c1ccco1)N1CCOCC1)c1ccc([N+](=O)[O-])cc1 (configuration not stated)	4µM	–	–	–	–	–
CCCCOc1cccc(C(=O)Nc2cc(NC(=O)c3ccco3)ccc2OC)c1	–	·	–	-104	–	·
O=C(O)/C=C/c1cccc(NS(=O)(=O)c2ccccc2)c1	–	–	–	–	–	–
CC[C@@H]1OC(=O)C[C@H](O)[C@@H](C)[C@@H](O[C@H]2O[C@@H](C)[C@H](O[C@@H]3C[C@](C)(O)[C@H](O)[C@@H](C)O3)[C@@H](N(C)C)[C@@H]2O)[C@@H](C=O)C[C@@H](C)C(=O)/C=C/C(C)=C[C@@H]1CO[C@H]1O[C@@H](C)[C@H](O)[C@H](OC)[C@@H]1OC	·	·	–	·	·	·
COc1ccc(C(=O)C2CCCN(C/C=C/c3ccccc3OC)C2)c(OC)c1 (configuration not stated)	–	–	–	-61	–	–
NC1(C(=O)O)CCCc2ccc(N(CCCl)CCCl)cc21 (configuration not stated)	·	·	–	-63	–	–
COc1ccc(-c2cc(-c3ccc4c(c3)NC(=O)CO4)nc3c2COc2ccc(F)cc2-3)cc1	–	·	–	–	–	·
CCOc1ccc(C(c2c(NC(=O)c3ccccc3)sc(C)c2C)N2CCN(C)CC2)cc1 (configuration not stated)	–	–	–	–	–	–
Cc1ccc(CNC(=O)CCC2CCCN(Cc3ccc4cccc(F)c4n3)C2)o1 (configuration not stated)	40µM	–	–	–	–	–
O=C(c1ccc(Cn2cnnn2)cc1)N1CCOc2ccc(C(O)C3CCCCC3)cc2C1 (configuration not stated)	·	·	·	·	–	·
COc1cc(NC(C)=O)ccc1-c1cc2ccccc2oc1=O	–	–	–	–	–	–
CCOC(=O)[C@]12Cc3cc(C)ccc3[C@H]1N(C1CCCCC1)C(=O)c1ccccc12	·	·	–	-103	7.9µM	?
O=C(c1ccc2c(c1)OCO2)N1C[C@H]2[C@@H](c3ccccc31)[C@H](CO)N2C(=O)CC1CC1	·	·	·	–	·	·
O=C(c1cn(CCOc2ccc(Cl)cc2)c2ccccc12)C1CCCCC1	–	·	–	–	–	·
CCC(C)n1c(-c2cccc(S(=O)(=O)N3CCOCC3)c2)n[nH]c1=S (configuration not stated)	–	·	7.1µM	–	–	–
Cc1sc(NC(=O)c2ccccc2)c(C(c2ccccn2)N2CCN(CCO)CC2)c1C (configuration not stated)	–	–	–	-62.4	–	–

Source: PubChem (National Center for Advancing Translational Sciences (NCATS))
